Bioassay records: PubChem BioAssay, National Center for Advancing Translational Sciences (NCATS)
GLA spleen mod: qHTS Assay for Inhibitors and Activators of Human alpha-Galactosidase From Spleen Homogenate; Alpha-galactosidase A (Homo sapiens), P06280; human spleen homogenate, 4MU-alpha-Gal fluorescence, 40 min; Potency, µM (titrated, usually from 80 µM), for inactives: at the top dose activity change, negative = inhibition, most hits filed as inhibitors; 240,000 compounds, 0.008% hits; AID 2107, 2009;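 note: potency is the fitted concentration of half-maximal effect; 0% = enzyme with vehicle and -100% = no enzyme basal signal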
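Inhibition or activation of alpha-galactosidase in human spleen homogenate is scored by 4-MU fluorescence after 40 min at 37C, pH 5.0, with 1 mM substrate. AC50s come from concentration-response fitted to the Hill equation.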
aGlu spleen mod: qHTS Assay for Inhibitors and Activators of Human alpha-Glucosidase From Spleen Homogenate | Lysosomal alpha-glucosidase (Homo sapiens), P10253 | human spleen homogenate, 4-MU-alpha-glucoside fluorescence | Potency, µM (top dose mostly 79.9 µM), inactives show at the highest dose activity change, negative = inhibition, most hits filed as inhibitors | 240,000 compounds, 0.006% hits | AID 2112, 2009;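 note: potency is the fitted concentration of half-maximal effect; 0% = enzyme with vehicle and -100% = no enzyme basal signal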
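Human spleen homogenate (1 ug) incubated with compounds and 1 mM 4-methylumbelliferyl-alpha-D-glucopyranoside in pH 5.0 citrate/phosphate buffer, 37 C, 40 min. Stopped at pH 10; 4-MU fluorescence (Ex 365/Em 440 nm); AC50 by Hill fit.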
GAA glycogen mod: qHTS Assay for Inhibitors and Activators of Human alpha-Glucosidase Cleavage of Glycogen; 300,000 compounds, 0.38% hits; recombinant GAA, glycogen substrate, Amplex Red glucose oxidase fluorescence; Lysosomal alpha-glucosidase (Homo sapiens), P10253; Potency, µM (doses to about 76.4 µM), inactives show top-dose activity change, negative = inhibition, actives largely listed as inhibitors;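 note: potency is the fitted concentration of half-maximal effect; 0% = full enzyme reaction and -100% = no-enzyme basal signal; the screen sought inhibitors and activators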
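Recombinant enzyme (4 nM final) with compounds titrated up to 77 uM and bovine liver glycogen (30 ug) in citrate pH 5.0, 0.01% Tween-20, 37 C 40 min. Released glucose detected by Amplex Red/glucose oxidase (Ex 573/Em 610); AC50 from Hill fits.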
GAA inhib: qHTS Assay for Inhibitors of Human alpha-Glucosidase as a Potential Chaperone Treatment of Pompe Disease | purified human GAA, 4-MU-alpha-glucoside fluorescence | Potency, µM (titrated, usually from 76.9 µM), for the others: at the top dose activity change, negative = inhibition, hits mostly inhibitors | 200,000 compounds, 0.005% hits;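 note: potency is the fitted concentration of half-maximal effect; plate controls were uninhibited enzyme wells for no effect and no-enzyme background for full effect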
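Activity normalized between no-enzyme (basal) and enzyme-only wells. Conditions: 4 nM human enzyme, 400 uM fluorogenic substrate, citrate/phosphate pH 5.0 with Tween-20, 20 min room temperature, compounds up to 77 uM.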
GLA inh pH 4.5: qHTS Assay for Inhibitors of Human alpha-Galactosidase at pH 4.5; purified enzyme, 4-MU-alpha-Gal fluorescence, pH 4.5; activity change, negative = inhibition, % at 105 µM; 230,000 tested, under 10 active; Alpha-galactosidase A (Homo sapiens), P06280;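 note: 0% = full activity with enzyme and -100% = basal without enzyme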
Target sequence (P06280 whole entry, looked up): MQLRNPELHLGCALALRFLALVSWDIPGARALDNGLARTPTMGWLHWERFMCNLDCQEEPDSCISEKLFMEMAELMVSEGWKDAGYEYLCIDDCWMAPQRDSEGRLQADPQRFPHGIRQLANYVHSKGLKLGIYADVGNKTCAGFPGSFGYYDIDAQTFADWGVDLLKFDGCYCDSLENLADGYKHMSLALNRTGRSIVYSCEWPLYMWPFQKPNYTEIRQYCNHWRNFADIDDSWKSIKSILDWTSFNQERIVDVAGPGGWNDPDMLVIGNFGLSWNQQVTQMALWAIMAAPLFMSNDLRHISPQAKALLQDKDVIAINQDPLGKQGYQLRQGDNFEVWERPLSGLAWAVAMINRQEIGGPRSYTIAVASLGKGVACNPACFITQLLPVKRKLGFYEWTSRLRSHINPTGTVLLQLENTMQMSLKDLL
The depositor's hits bear a star; ? = inconclusive; nt = no result given; [ ] = another dose, or the depositor's remark. Hits are enriched below; roughly 0.4% of the tested compounds scored in any of these assays. Calls come from the whole dose curve; as a rule, active = well fitted curve in the direction sought with a large enough effect; inconclusive = small, poorly fitted or top-dose-only effect, or another doubt; inactive = no such curve, though single readings can be large; an effect the other way counts as inactive or inconclusive.

SMILES | GLA spleen mod | aGlu spleen mod | GAA glycogen mod | GAA inhib | GLA inh pH 4.5
CCOC(=O)CN1C(=O)N[C@@H](c2cccc(C(F)(F)F)c2)[C@H](C(=O)OC)[C@H]1C | -4%[17.5 µM] | 5%[17.4 µM] | nt | nt | 2
Cc1c(/C=N/Nc2nc3ccccc3[nH]2)c2ccccc2n1C | -1% | 8% | ? | nt | -4
CCC(=O)NC[C@H](Cc1ccc(OCCc2nc(-c3ccccc3)oc2C)cc1)N/C(C)=C\C(=O)c1ccc(C(F)(F)F)cc1 | -2% | -3% | nt | nt | nt
Cc1cc(Nc2ccccc2)n(-c2ccc(Br)cc2)n1 | -5% | -10% | ? | -4% | -1
Cc1cc(Nc2ccccc2)n(CCO)n1 | 3% | 4% | 28µM* | -8% | 13
CC(=O)OC[C@@H]1O[C@@H](O/N=C2/C[C@@H](O)[C@@H](O)[C@@H]3[C@@H]4C(=O)N(C(C)(C)C)C(=O)[C@H]4CC[C@H]23)[C@H](OC(C)=O)[C@H](OC(C)=O)[C@@H]1OC(C)=O | -8%[17.5 µM] | -2%[17.4 µM] | nt | nt | nt
COc1ccc(-c2nc3ncccn3c2Nc2ccccc2)cc1 | -2% | 4% | ? | -4% | -6
COC(=O)C1=C(C(=O)OC)[C@@H]2N(Cc3ccccc3)c3ccccc3[C@@]23C[C@@H](C(=O)OC)N(S(=O)(=O)c2ccc4c(c2)OCCN4C)C3=N1 | -10%[17.5 µM] | -9%[17.4 µM] | nt | nt | 5
CCOC(=O)C1CCc2sc(N)c(C#N)c21 (stereo not given) | 3% | 6% | 5µM* | -13% | -1
Oc1ccc(/C=N/Nc2cccc3cccnc23)c(O)c1 | -6% | -10% | 25µM* | -2% | -1
O=S(=O)(O)c1ccc2c(c1)-c1nc-2nc2[nH]c(nc3nc(nc4[nH]c(n1)c1ccc(S(=O)(=O)O)cc41)-c1ccc(S(=O)(=O)O)cc1-3)c1ccc(S(=O)(=O)O)cc21 | -10% | 1% | nt | nt | nt
CCOC(=O)C1CCN(S(=O)(=O)c2ccc3c(c2)CC(=O)N3)CC1 | nt | nt | 14µM* | nt | nt
CC1(C)CCC[C@@](C)([C@H]2CC[C@]3(C)[C@@H]2[C@H](O)CC2[C@@]4(C)CC[C@H](O)C(C)(C)[C@@H]4[C@@H](O)C[C@]23C)O1 (stereo not given in full) | 2% | 6% | nt | nt | nt
CC(C)C[C@H](NC(=O)CNC(=O)[C@H](CCC(N)=O)NC(=O)[C@H](CC(C)C)NC(=O)[C@H](CC(C)C)NC(=O)[C@H](CCCNC(=N)N)NC(=O)[C@H](CCC(N)=O)NC(=O)[C@H](CC(C)C)NC(=O)[C@H](CCCNC(=N)N)NC(=O)[C@H](C)NC(=O)CNC(=O)[C@H](CCC(=O)O)NC(=O)[C@H](CCCNC(=N)N)NC(=O)[C@H](CC(C)C)NC(=O)[C@H](CCCNC(=N)N)NC(=O)[C@H](CO)NC(=O)[C@H](CC(C)C)NC(=O)[C@H](CCC(=O)O)NC(=O)[C@H](CO)NC(=O)[C@@H](NC(=O)[C@H](Cc1ccccc1)NC(=O)[C@@H](NC(=O)CNC(=O)[C@H](CC(=O)O)NC(=O)[C@H](CO)NC(=O)[C@@H](N)Cc1cnc[nH]1)[C@@H](C)O)[C@@H](C)O)C(=O)N[C@H](C(N)=O)C(C)C | -16% | 7% | nt | nt | nt
Cc1nnc(N/N=C/c2cc([N+](=O)[O-])c(N3CCC(C)CC3)cc2N2CCC(C)CC2)n1N | 1% | -7% | 31µM* | ? | -11
Nc1ncnc2c1nc(N1CCCCC1)n2[C@@H]1O[C@@H]2COP(=O)(O)O[C@H]2[C@H]1O | 4% | -2% | nt | nt | nt
Cc1ccc(-c2nnc(Nc3ccc(O)cc3)c3ccccc23)cc1S(=O)(=O)NC(C)(C)CO | nt | nt | 8.9µM* | nt | nt
Cc1ccc(NC(=O)c2nc[nH]c2C(=O)N[C@@H](C)c2ccccc2)cc1 | 1% | -1% | 0% | nt | 2
CCOC(=O)c1[nH]c2ccc(OC)cc2c1NC(=S)N1CCN(C(=O)OCC)CC1 | -1% | -4% | ? | 1% | 2[21.1 µM]
O=c1c(O[C@@H]2O[C@H](CO)[C@@H](O)[C@H](O)[C@H]2O)c(-c2ccc(O)c(O)c2)oc2cc(O)cc(O)c12 | -7% | -10% | 3.5µM* | -1%[15.4 µM] | -15
CN(Cc1cccs1)c1nc(-c2cccnc2)nc2ccccc12 | 4% | 8% | -6% | -7% | 1
COC(=O)C/C=C\[C@@H](C)[C@@H](CO)NS(=O)(=O)c1ccc(C)cc1 | 2%[17.5 µM] | -4%[17.4 µM] | nt | nt | nt
CC(C)[C@@H]1NC(=O)[C@H](CCCCN)NC(=O)[C@@H](Cc2c[nH]c3ccccc23)NC(=O)[C@H](Cc2ccc(O)cc2)NC(=O)[C@@H](NC(=O)[C@H](N)Cc2ccccc2)CSSC[C@@H](C(=O)N[C@@H](Cc2c[nH]c3ccccc23)C(N)=O)NC1=O | -10% | -9% | nt | nt | nt
Cc1c(N=Cc2cccs2)c(=O)n(-c2ccccc2)n1C | 12% | 8% | 25µM* | -3% | -11
CC(=O)C(Sc1nc(N(C)C)nc(N(C)C)n1)C(=O)Nc1ccccc1 (stereo not given) | 7% | -4% | 20µM* | -8% | 2
CSc1ccccc1NC(=O)CN(C)CC(=O)NCc1ccccc1 | 35µM* | ? | 5% | 1% | 12
Cc1ccc(Nc2ccc(C(=O)O)cc2N)cc1 | 17% | 4% | 28µM* | 0% | -4
Cc1ccc(-n2nc(C)c3c2OC(N)=C(C#N)C3c2ccoc2)cc1 (stereo not given) | 4% | -3% | 22µM* | -4% | 9
